Drawing on PubChem BioAssay (EPA / NIEHS), this text covers AC50 and outcome for 1 compound.

Results filed as inconclusive are left out. The source made the active and inactive calls. Rule for the calls, unless noted: active = hit-call score of the fitted dose curve at least 0.9, where 1 is the maximum; inactive = score below 0.9.

Experiment [1] can be described thus: CCTE_Shafer_MEA_dev_firing_rate_mean: CCTE's Neural Network Formation Assay for Mean Firing Rate, Shafer Lab (AID 2284031).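 Note: curve fitted for loss of firing so AC50 reflects decreased mean firing rate.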 An outline of the steps: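 Extracellular spike frequency, AUC over DIV 5–12 recordings, in rat cortical neuron MEA cultures dosed from plating; loss direction vs DMSO.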
The nature of experiment [2]: CCTE_Shafer_MEA_dev_per_burst_spike_percent: CCTE's Neural Network Formation Assay for Percent of Spikes in a Burst, Shafer Lab (AID 2284032).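 Note: fitted as a decrease in burst spike percentage below DMSO baseline.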 An outline of the steps:
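Value is trapezoidal AUC over recordings on days 5, 7, 9 and 12 of the well-mean fraction of spikes falling in single-electrode bursts; rat cortical cultures exposed continuously from plating, treatment renewed DIV 5 and 9, fitted downward against DMSO.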

Experiment [3] in a line: CCTE_Shafer_MEA_dev_active_electrodes_number: CCTE's Neural Network Formation Assay for Number of Active Electrodes, Shafer Lab (AID 2284040; active = hit-call score of the fitted dose curve at least 0.9, where 1 is the maximum;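 note: potency for loss of active electrodes versus DMSO so lower counts are hits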). An outline of the steps: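 Developing rat cortical networks on MEAs, exposed DIV 0–12. Value is the AUC of active-electrode counts (≥5 spikes/min) from days 5, 7, 9, 12, relative to DMSO.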
Experiment [4] can be described thus: CCTE_Shafer_MEA_dev_burst_rate: CCTE's Neural Network Formation Assay for Burst Rate, Shafer Lab (AID 2284042).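 Note: potency for loss of burst rate below DMSO control.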 In a few lines:
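Cells plated, treated day 0; recorded DIV 5, 7, 9, 12; fed and re-treated DIV 5, 9. Endpoint: bursts per recording time, active-electrode well mean, trapezoidal AUC, fitted in decreasing direction against DMSO baseline.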

A short description of experiment [5]: CCTE_Shafer_MEA_dev_per_burst_interspike_interval: CCTE's Neural Network Formation Assay for Burst Interspike Interval, Shafer Lab (AID 2284044).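 Note: potency for a decrease of within-burst interspike interval below DMSO level.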 In a few lines:
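Primary rat cortical neurons on 48-well MEA plates, exposed from day 0 through day 12, treatment renewed at DIV 5 and 9. Within-burst interspike interval recorded days 5, 7, 9, 12, well-averaged, summarised as AUC; negative fit versus DMSO.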

The nature of experiment [6]: CCTE_Shafer_MEA_dev_burst_duration_mean: CCTE's Neural Network Formation Assay for Mean Burst Duration, Shafer Lab (AID 2284045).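 Note: curve fitted for loss meaning shorter burst duration than DMSO.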 In a few lines: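 Network-formation assay in primary rat cortical neurons; treatment spans twelve days of development. Mean burst duration per well is integrated by trapezoidal AUC and fitted in the loss-of-signal direction against DMSO baseline.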

Experiment [7] in a line: CCTE_Shafer_MEA_dev_interburst_interval_mean: CCTE's Neural Network Formation Assay for Mean Interburst Interval, Shafer Lab (AID 2284046).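 Note: well-mean interburst interval of bursting electrodes as AUC over four recording days; curve fitted for decrease in interburst interval relative to DMSO.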 In a few lines:
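Developing rat cortical networks on 48-well MEAs receive compound from the day of plating. Burst intervals from each active electrode are averaged per well, and AUC over the recording days is fitted in the negative direction against DMSO.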

Experiment [8] is described as follows: CCTE_Shafer_MEA_dev_inter_network_spike_interval_mean: CCTE's Neural Network Formation Assay for Mean Inter-network Spike Interval, Shafer Lab (AID 2284047).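 Note: potency for a decrease in mean inter-network spike interval below DMSO.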 An outline of the steps:
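Rat cortical cultures, 1.5 x 10^5 cells/well on 48-well MEA plates; continuous exposure days 0–12, medium and compound refreshed DIV 5, 9. Mean time between consecutive network-spike peaks; AUC across DIV 5/7/9/12; DMSO baseline, negative fitting direction.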

Experiment [9] is described as follows: CCTE_Shafer_MEA_dev_network_spike_number: CCTE's Neural Network Formation Assay for Number of Network Spikes, Shafer Lab (AID 2284048).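 Note: synchronized bursts across electrodes counted on days 5 7 9 12 and integrated as AUC; fit as a loss of signal meaning fewer network spikes than DMSO.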 In a few lines:
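Extracellular recordings from 16-electrode wells track network formation in rat cortical cultures under continuous treatment from plating. The endpoint is network spike number, expressed as AUC across DIV 5–12 relative to DMSO vehicle.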

Experiment [10] in a line: CCTE_Shafer_MEA_dev_spike_duration_mean: CCTE's Neural Network Formation Assay for Mean Spike Duration, Shafer Lab (AID 2284051).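 Note: potency for a decrease in mean network spike duration versus DMSO.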 In a few lines: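 Readout is the average length of network spikes, clustered firing across electrodes, summed over DIV 5, 7, 9 and 12 as area under the curve. Neurons from rat cortex developed networks on MEA plates under continuous 12-day exposure.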

The nature of experiment [11]: CCTE_Shafer_MEA_dev_network_spike_duration_std: CCTE's Neural Network Formation Assay for Standard Deviation of Network Spike Duration, Shafer Lab (AID 2284052).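 Note: hits are decreases in network spike duration SD versus DMSO vehicle.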 An outline of the steps: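 Read-out is the trapezoidal area-under-the-curve across recordings made on days 5, 7, 9 and 12, fitted in the negative direction against DMSO baseline. Neurons were primary rat cortical cells treated from day 0, with treatment renewed at each feed.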

The nature of experiment [12]: CCTE_Shafer_MEA_dev_per_network_spike_spike_number_mean: CCTE's Neural Network Formation Assay for Mean Number of Spikes in a Network Spike, Shafer Lab (AID 2284053). In a few lines:
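Continuous twelve-day exposure of developing rat cortical networks grown over 16 microelectrodes per well; spontaneous firing is captured at four time points, and the per-network-spike spike number is integrated over development by trapezoidal AUC.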

The nature of experiment [13]: CCTE_Shafer_MEA_dev_per_network_spike_spike_percent: CCTE's Neural Network Formation Assay for Percent of Spikes in a Network Spike, Shafer Lab (AID 2284054). An outline of the steps: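 Developing networks of rat cortical neurons are dosed at day 0 and recorded extracellularly four times up to day 12. The endpoint is the area under the curve of percent spikes in network spikes, fitted in the negative direction relative to DMSO.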

Experiment [14] is described as follows: CCTE_Shafer_MEA_dev_LDH: CCTE's Lactate Dehydrogenase Assay for Cytotoxicity in the Neural Network Formation Assay, Shafer Lab (AID 2284068; active = hit-call score of the fitted dose curve at least 0.9, where 1 is the maximum;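 note: exposure for twelve days from plating with re-dosing on DIV 5 and 9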). In a few lines:
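Cytotoxicity companion to network-formation recordings: rat cortical neurons received compound over 12 days of development, re-dosed at DIV 5 and 9 feeds. Viability was inferred from LDH enzyme activity relative to DMSO.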

A short description of experiment [15]: CCTE_Shafer_MEA_dev_AB: CCTE's Alamar Blue Assay for Cytotoxicity in the Neural Network Formation Assay, Shafer Lab (AID 2284083; active = hit-call score of the fitted dose curve at least 0.9, where 1 is the maximum;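 note: resazurin reduction fluorescence as viability of cultured neurons; twelve days of exposure from plating with re-dosing on DIV 5 and 9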). In a few lines: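 Fluorescent resazurin reduction serves as the viability read-out, with DMSO as negative control and baseline. Cells were primary rat cortical neurons grown on MEA plates and dosed from day 0 to day 12, treatment renewed on DIV 5 and 9.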
On the technique in general: Resazurin is reduced to fluorescent resorufin, in cell work by metabolically active cells.

The nature of experiment [16]: CCTE_Shafer_MEA_dev_mutual_information_norm: CCTE's Neural Network Formation Assay for Mutual Information Normalization, Shafer Lab (AID 2284091).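 Note: mutual information between electrodes summarised as area under curve across four recording days; potency is for a decrease in mutual information relative to DMSO.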 In a few lines: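 Exposure of primary rat cortical neurons began at plating and ran to DIV 12, with full media and treatment renewal after DIV 5 and 9 recordings. Mutual information AUC (DIV 5–12) was analysed for loss versus DMSO.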

A short description of experiment [17]: CCTE_Shafer_MEA_dev_correlation_coefficient_mean: CCTE's Neural Network Formation Assay for Mean Correlation Coefficient, Shafer Lab (AID 2284093).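 Note: well mean pairwise spike train correlation integrated as AUC over recording days 5 to 12; potency fitted for loss of correlation relative to DMSO vehicle wells.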 In a few lines: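 Read-out: well-mean correlation coefficient of spike trains between electrode pairs, collapsed over four recording days as trapezoidal area-under-the-curve. Developing rat cortical neuron networks grown on MEAs received test chemical continuously from plating.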

Experiment [18] is described as follows: UKN2_HCS_IMR90_neural_migration: University of Konstanz (UKN) Leist Lab Neural Crest Cell Migration Assay in human induced IMR90 Pluripotent Stem Cells (UKN2) (AID 2284204). To be noted: actives raise or lower the signal. An outline of the steps:
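Using a 96-well stopper format with PLO/laminin/fibronectin coating, neural crest cells from iPSC migrate in cytokine-supplemented N2-S medium; after 24 h, chemicals are applied for a further 24 h, then cells are imaged after dye staining.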

Experiment [19] in a line: IUF_NPC1b_proliferation_BrdU_72hr: Leibniz Research Institute for Environmental Medicine (IUF) 72-hour Neural Progenitor Cell Bromodeoxyuridine (BrdU) Proliferation Assay (NPC1b) (AID 2284207). In a few lines:
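Neural progenitor spheres of human fetal origin are treated for three days; BrdU added for the last 16 h is quantified by luminescence ELISA, with DMSO as baseline and EGF/FGF omission as positive control.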

A short description of experiment [20]: IUF_NPC1a_proliferation_area_72hr: Leibniz Research Institute for Environmental Medicine (IUF) 72-hour Neural Progenitor Cell Proliferation Area Assay (NPC1a) (AID 2284208). An outline of the steps:
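Single 0.25–0.35 mm human fetal neural progenitor spheres in proliferation medium with EGF and FGF, exposed 72 h from plating without renewal at 37C, pH 7.2-7.6. Sphere area growth measured by automated phase-contrast imaging, relative to DMSO.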

Experiment [21] in a line: CCTE_Mundy_HCI_Cortical_Synap_Neur_Matur_NeuriteSpotCountPerNeuriteLength: CCTE's Synaptogenesis and Neurite Maturation Assay in rat cortical cells for Neurite Spot Count per Neurite Length, Mundy Lab (AID 2284210). An outline of the steps:
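Neurite-associated synapse density (synaptophysin puncta per unit neurite length) is measured by fluorescence high-content imaging in rat cortical cultures treated from DIV 7 and fixed at DIV 12, with DMSO as negative control.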

Experiment [22] is described as follows: CCTE_Mundy_HCI_Cortical_NOG_NeuriteCount: CCTE's Neurite Outgrowth Assay in rat cortical cells for Neurite Count, Mundy Lab (AID 2284212).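 Note: cells fixed about two days after chemical exposure began.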 An outline of the steps:
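Rat cortical primary cells; compound added 2 h post-plating, 1/10 dilution of working solution. Anti-betaIII-tubulin/AF488 ICC; ArrayScan neurite count vs DMSO.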

Experiment [23] in a line: CCTE_Mundy_HCI_Cortical_NOG_NeuriteLength: CCTE's Neurite Outgrowth Assay in rat cortical cells for Neurite Length, Mundy Lab (AID 2284213).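 Note: neurites imaged about 48 to 50 h after chemical exposure began.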 An outline of the steps:
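First, rat primary cortical cells were plated and, 2 h later, given test chemical as a 1/10 dilution. Finally, βIII-tubulin immunostaining enabled automated imaging of neurite length.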

With `CC1(C)C(C=C(Cl)Cl)C1C(=O)O[C@H](C#N)c1cccc(Oc2ccccc2)c1` (stereo partly drawn), the AC50 – broadly, the concentration at which the activity in the assay is half-maximal – in experiment [1] is 0.711 µM (active); in experiment [2], 4.59 µM (active); in [3], 4.44 µM (active); in experiment [4] it was 1.95 µM (active); in experiment [5] it was 2.89 µM (active); in experiment [6], 0.65 µM (active). Further, the AC50 in experiment [7] was 8.7 µM (active); in experiment [8], 1.03 µM (active); in [9], 7.66 µM (active); in experiment [10], 2.95 µM (active); in experiment [11], 3.1 µM (active); in [12], 2.74 µM (active). For the same compound, the AC50 in experiment [13] was 7.68 µM (active); in [14] it was 5.77 µM (active); in [15], 5.41 µM (active); in [16], 2.9 µM (active); in experiment [17], 4.48 µM (active); in experiment [19], 12.8 µM (active). The concentration at half-maximal activity (AC50) in [21] is 15.6 µM (active); in [22], 80 µM (active); in [23], 82 µM (active). Moreover, the compound was classed as inactive in experiment [18] and in [20].
